# Measurements: PMC9911399, “Two distinct binding modes provide the RNA-binding protein RbFox with extraordinary sequence specificity”
# Changes are numbered by the printed parent chain; changes in the protein carry UniProt numbers. Whole data set: some 16,000 sequences, median “ka relative to ugcaugu” near 0.096, cut for the highest 2% near 0.35. The entries come from a sample that favours the highest values as a whole.
# T1: RBFOX1 RRM RbFoxmut (Fox-RRM*) (Homo sapiens, UniProt Q9NWB1 109-208, R118D;E147R;N151S;E152T)
# T1 sequence: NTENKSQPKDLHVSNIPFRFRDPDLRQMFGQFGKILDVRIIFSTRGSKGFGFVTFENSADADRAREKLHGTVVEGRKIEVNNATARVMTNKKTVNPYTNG
# B1: CCCAUAA (DNA:RNA)
# RNA: GGGAGACCGGAAUUCAGAUUGUCCCCCAUAAUUAAAUCCCGUCGUAGCCACCA
# DNA 1: CAATCTGAATTCCGGTCTCCC
# DNA 2: TGGTGGCTACGACGGGATT
# B2: CGUUUAU (DNA:RNA)
# RNA: B1 RNA with C26G, C27U, A28U, A31U
# DNA 1: CAATCTGAATTCCGGTCTCCC
# DNA 2: TGGTGGCTACGACGGGATT
# B3: GCAUGUG (DNA:RNA)
# RNA: B1 RNA with C25G, C27A, A28U, U29G, A30U, A31G
# DNA 1: CAATCTGAATTCCGGTCTCCC
# DNA 2: TGGTGGCTACGACGGGATT
# B4: GCGCGCA (DNA:RNA)
# RNA: B1 RNA with C25G, C27G, A28C, U29G, A30C
# DNA 1: CAATCTGAATTCCGGTCTCCC
# DNA 2: TGGTGGCTACGACGGGATT
# B5: GUCCGUC (DNA:RNA)
# RNA: B1 RNA with C25G, C26U, A28C, U29G, A30U, A31C
# DNA 1: CAATCTGAATTCCGGTCTCCC
# DNA 2: TGGTGGCTACGACGGGATT
# B6: GCACAUG (DNA:RNA)
# RNA: B1 RNA with C25G, C27A, A28C, U29A, A30U, A31G
# DNA 1: CAATCTGAATTCCGGTCTCCC
# DNA 2: TGGTGGCTACGACGGGATT
# B7: GCAUGUC (DNA:RNA)
# RNA: B1 RNA with C25G, C27A, A28U, U29G, A30U, A31C
# DNA 1: CAATCTGAATTCCGGTCTCCC
# DNA 2: TGGTGGCTACGACGGGATT
# B8: GCAUAUG (DNA:RNA)
# RNA: B1 RNA with C25G, C27A, A28U, U29A, A30U, A31G
# DNA 1: CAATCTGAATTCCGGTCTCCC
# DNA 2: TGGTGGCTACGACGGGATT
# B9: GCGCAUA (DNA:RNA)
# RNA: B1 RNA with C25G, C27G, A28C, U29A, A30U
# DNA 1: CAATCTGAATTCCGGTCTCCC
# DNA 2: TGGTGGCTACGACGGGATT
# B10: GCGCAUG (DNA:RNA)
# RNA: B1 RNA with C25G, C27G, A28C, U29A, A30U, A31G
# DNA 1: CAATCTGAATTCCGGTCTCCC
# DNA 2: TGGTGGCTACGACGGGATT
# B11: GCAGAUG (DNA:RNA)
# RNA: B1 RNA with C25G, C27A, A28G, U29A, A30U, A31G
# DNA 1: CAATCTGAATTCCGGTCTCCC
# DNA 2: TGGTGGCTACGACGGGATT
# B12: GGCUGGU (DNA:RNA)
# RNA: B1 RNA with C25G, C26G, A28U, U29G, A30G, A31U
# DNA 1: CAATCTGAATTCCGGTCTCCC
# DNA 2: TGGTGGCTACGACGGGATT
# B13: GAAGAAG (DNA:RNA)
# RNA: B1 RNA with C25G, C26A, C27A, A28G, U29A, A31G
# DNA 1: CAATCTGAATTCCGGTCTCCC
# DNA 2: TGGTGGCTACGACGGGATT
# B14: CACGUCA (DNA:RNA)
# RNA: B1 RNA with C26A, A28G, A30C
# DNA 1: CAATCTGAATTCCGGTCTCCC
# DNA 2: TGGTGGCTACGACGGGATT
# B15: CCUUCGA (DNA:RNA)
# RNA: B1 RNA with C27U, A28U, U29C, A30G
# DNA 1: CAATCTGAATTCCGGTCTCCC
# DNA 2: TGGTGGCTACGACGGGATT
# B16: GUGCUCC (DNA:RNA)
# RNA: B1 RNA with C25G, C26U, C27G, A28C, A30C, A31C
# DNA 1: CAATCTGAATTCCGGTCTCCC
# DNA 2: TGGTGGCTACGACGGGATT
# B17: UGGUGUG (DNA:RNA)
# RNA: GGGAGACCGGAAUUCAGAUUGUCCUGGUGUGUUAAAUCCCGUCGUAGCCACCA
# DNA 1: CAATCTGAATTCCGGTCTCCC
# DNA 2: TGGTGGCTACGACGGGATT
# B18: UGGGUUG (DNA:RNA)
# RNA: B17 RNA with U28G, G29U
# DNA 1: CAATCTGAATTCCGGTCTCCC
# DNA 2: TGGTGGCTACGACGGGATT
# B19: UGGGGUG (DNA:RNA)
# RNA: B17 RNA with U28G
# DNA 1: CAATCTGAATTCCGGTCTCCC
# DNA 2: TGGTGGCTACGACGGGATT
# B20: UGUGGUG (DNA:RNA)
# RNA: B17 RNA with G27U, U28G
# DNA 1: CAATCTGAATTCCGGTCTCCC
# DNA 2: TGGTGGCTACGACGGGATT
# B21: UGGGGGG (DNA:RNA)
# RNA: B17 RNA with U28G, U30G
# DNA 1: CAATCTGAATTCCGGTCTCCC
# DNA 2: TGGTGGCTACGACGGGATT
# B22: UGUUGGG (DNA:RNA)
# RNA: B17 RNA with G27U, U30G
# DNA 1: CAATCTGAATTCCGGTCTCCC
# DNA 2: TGGTGGCTACGACGGGATT
# B23: CCUGGUG (DNA:RNA)
# RNA: B17 RNA with U25C, G26C, G27U, U28G
# DNA 1: CAATCTGAATTCCGGTCTCCC
# DNA 2: TGGTGGCTACGACGGGATT
# B24: CUGGGUG (DNA:RNA)
# RNA: B17 RNA with U25C, G26U, U28G
# DNA 1: CAATCTGAATTCCGGTCTCCC
# DNA 2: TGGTGGCTACGACGGGATT
# B25: UGGGUCG (DNA:RNA)
# RNA: B17 RNA with U28G, G29U, U30C
# DNA 1: CAATCTGAATTCCGGTCTCCC
# DNA 2: TGGTGGCTACGACGGGATT
# B26: UGGUCCG (DNA:RNA)
# RNA: B17 RNA with G29C, U30C
# DNA 1: CAATCTGAATTCCGGTCTCCC
# DNA 2: TGGTGGCTACGACGGGATT
# B27: UGGGUGU (DNA:RNA)
# RNA: B17 RNA with U28G, G29U, U30G, G31U
# DNA 1: CAATCTGAATTCCGGTCTCCC
# DNA 2: TGGTGGCTACGACGGGATT
# B28: UGGGUCC (DNA:RNA)
# RNA: B17 RNA with U28G, G29U, U30C, G31C
# DNA 1: CAATCTGAATTCCGGTCTCCC
# DNA 2: TGGTGGCTACGACGGGATT
# B29: GGUUCAA (DNA:RNA)
# RNA: B1 RNA with C25G, C26G, C27U, A28U, U29C
# DNA 1: CAATCTGAATTCCGGTCTCCC
# DNA 2: TGGTGGCTACGACGGGATT
# B30: CCGCUAC (DNA:RNA)
# RNA: B1 RNA with C27G, A28C, A31C
# DNA 1: CAATCTGAATTCCGGTCTCCC
# DNA 2: TGGTGGCTACGACGGGATT
# B31: UGUACUC (DNA:RNA)
# RNA: B17 RNA with G27U, U28A, G29C, G31C
# DNA 1: CAATCTGAATTCCGGTCTCCC
# DNA 2: TGGTGGCTACGACGGGATT
# Target: T1, RBFOX1 RRM RbFoxmut (Fox-RRM*)
# Experiment: EMSA; HiTS-Eq, 1 nM pool, 10 min; buffer printed only for the single-RNA assays: 10 mM Tris pH 7.5, 150 mM NaCl, 3.4 mM EDTA, 0.001% NP-40, 30 C
# Settings: tags: His6 N-terminal (pET28a); label: 5' 32P
# In short: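 Purified RbFox RRM (wild type or mutant) was equilibrated for 10 min in 50 µL with 1 nM of a 5′-radiolabelled pool of RNA with 7 randomized nucleotides, its flanks annealed to DNA oligonucleotides, across increasing protein concentrations. Free RNA was separated by 8% native PAGE, excised, reverse-transcribed, PCR-barcoded and sequenced on an Illumina HiSeq 2500. Relative association constants came from read-count changes of each variant against the control reaction, normalised to the cognate motif.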
row,Binder,binding signal
1,B1,0.0954 KA relative to UGCAUGU
2,B2,0.147 KA relative to UGCAUGU
3,B3,0.954 KA relative to UGCAUGU
4,B4,0.13 KA relative to UGCAUGU
5,B5,0.0864 KA relative to UGCAUGU
6,B6,0.128 KA relative to UGCAUGU
7,B7,0.492 KA relative to UGCAUGU
8,B8,0.197 KA relative to UGCAUGU
9,B9,0.152 KA relative to UGCAUGU
10,B10,1.33 KA relative to UGCAUGU
11,B11,0.142 KA relative to UGCAUGU
12,B12,0.14 KA relative to UGCAUGU
13,B13,0.0975 KA relative to UGCAUGU
14,B14,0.124 KA relative to UGCAUGU
15,B15,0.0928 KA relative to UGCAUGU
16,B16,0.0573 KA relative to UGCAUGU

row,Binder,binding signal
1,B17,0.498 KA relative to UGCAUGU
2,B18,0.947 KA relative to UGCAUGU
3,B19,0.38 KA relative to UGCAUGU
4,B20,0.273 KA relative to UGCAUGU
5,B21,0.0903 KA relative to UGCAUGU
6,B22,0.0997 KA relative to UGCAUGU
7,B23,0.109 KA relative to UGCAUGU
8,B24,0.347 KA relative to UGCAUGU
9,B25,0.375 KA relative to UGCAUGU
10,B26,0.265 KA relative to UGCAUGU
11,B27,0.305 KA relative to UGCAUGU
12,B28,0.149 KA relative to UGCAUGU
13,B29,0.0825 KA relative to UGCAUGU
14,B30,0.129 KA relative to UGCAUGU
15,B31,0.0695 KA relative to UGCAUGU
